Bioassay records deposited in PubChem by several laboratories.
Hits are enriched below; roughly 4.5% of the tested compounds scored in any of these assays.
EBNA-1 inhibitor: blocks EBNA-1 binding to DNA | 300,000 tested, 0.34% active | EBNA-1 DNA binding, fluorescence polarization | inhibition, % at 14.8 µM; in the data active = inhibition above about 28%
Rpn11 block: Rpn11 (human) deubiquitinase inhibition; inhibition, % at 20 µM; 360,000 tested, 0.59% active; human 26S proteasome, Ub4-pepOG fluorescence polarization; 20S core pre-blocked with epoxomicin; O00487; AID 588493;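 active = inhibition at 20 µM, scaled to each plate's controls, above about 33%, limit read from the data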
Target sequence (O00487 whole entry, looked up): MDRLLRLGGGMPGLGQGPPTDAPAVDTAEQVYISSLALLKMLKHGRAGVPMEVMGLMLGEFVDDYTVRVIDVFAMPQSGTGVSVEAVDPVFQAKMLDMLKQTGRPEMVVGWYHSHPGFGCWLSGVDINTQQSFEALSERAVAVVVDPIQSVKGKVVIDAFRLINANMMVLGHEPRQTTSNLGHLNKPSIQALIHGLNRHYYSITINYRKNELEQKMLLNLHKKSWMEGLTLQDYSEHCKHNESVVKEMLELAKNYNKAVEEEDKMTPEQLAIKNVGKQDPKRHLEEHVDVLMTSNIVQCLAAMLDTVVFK
ZTA DNA inh: ZTA (EBV) inhibition in EBNA-1 counter-screen; P03206; ZTA-DNA binding, fluorescence polarization; inhibition, % at 11 µM; 320,000 tested, 0.15% active; in the data active = inhibition above about 33%
Target sequence (P03206 whole entry, looked up): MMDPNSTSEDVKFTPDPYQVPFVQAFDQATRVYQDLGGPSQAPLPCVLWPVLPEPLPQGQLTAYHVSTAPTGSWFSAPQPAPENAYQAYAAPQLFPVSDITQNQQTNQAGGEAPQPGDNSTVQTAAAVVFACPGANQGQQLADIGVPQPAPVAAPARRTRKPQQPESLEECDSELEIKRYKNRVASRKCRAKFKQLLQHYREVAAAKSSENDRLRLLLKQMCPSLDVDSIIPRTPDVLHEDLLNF
NR3A LBD binder: modulates the human NR3A ligand-binding domain; NR3A LBD differential scanning fluorimetry, Tm shift; 0% = protein alone, 100% = glycine-bound protein; 340,000 tested, 2.5% active; Tm shift relative to glycine control, % at 25 µM;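 active = melting temperature shift of at least 10% of the positive control shift, at one fixed dose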
TPT1 inh: C. albicans TPT1 enzyme inhibition; recombinant caTPT1, FP RNA substrate dephosphorylation; inhibition, % at 5 µM; 300,000 tested, 0.81% active;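 active = inhibition above the mean of all tested compounds plus 3 SD, set per screening campaign, cut at about 24% in these data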
dFosB act: enhances mouse delta FosB homodimer DNA binding. 340,000 tested, 0.99% active. activation, % at 25 µM. purified delta FosB, TAMRA-CDK5 oligo fluorescence polarization; percent of positive-control signal above neutral wells;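 active = mean activation above about 17%, with every replicate also reaching it, limit read from the data, passing the limit was not always enough; inconclusive = only one of the two conditions met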
Of the large screens only hits and unclear results are named; the others gave an inactive call.

CN(C)c1ccc(/C=N/NC(=O)c2cc(-c3ccc4c(c3)OCO4)n[nH]2)cc1	NR3A LBD binder 12 (not shown: Rpn11 block)
O=C(Nc1cccc(Cl)c1)Nc1nc(-c2ccc(Cl)cc2)cs1	NR3A LBD binder 36
O=C(c1ccc(NC(=S)Nc2ccc(Cl)c(Cl)c2)cc1)N1CCCC1	NR3A LBD binder 15
CCOC(=O)N1CCN(C(=O)C2CCCN(S(=O)(=O)c3ccc(C)cc3)C2)CC1 (stereo unspecified)	none
CN(C)Cc1c(C(=O)N/N=C/c2cccc(OCc3ccccc3)c2)nnn1-c1nonc1N	none
C=CCN=c1scc(-c2ccc(F)cc2)n1/N=C/c1ccccn1	none
Cc1ccc(OCC(=O)Nc2c3c(nn2C(C)(C)C)CS(=O)(=O)C3)cc1	none
O=c1cc(/C=C/c2c(F)cccc2Cl)[nH]c2ccccc12	Rpn11 block 88
CC(C)CN(C(=O)c1ccc(S(=O)(=O)N2CCOCC2)cc1)C1CCS(=O)(=O)C1 (stereo unspecified)	none
NC(=NCCc1c[nH]c2ccccc12)NC(=O)c1ccc(Cl)cc1	NR3A LBD binder 23.8
O=C(N/N=C/c1ccc(O)cc1)c1[nH]c2ccc(Br)cc2c1-c1ccccc1	NR3A LBD binder 29
N=C1/C(=C/c2cccn2CCOc2ccccc2)C(=O)N=C2SC=C(c3ccccc3)N12	NR3A LBD binder 23.3
CSc1nc2ccc(NC(=O)c3nn(C(C)C)c(=O)c4ccccc34)cc2s1	none
CCOc1ccc(NC(=O)Nc2ccc(NC(C)=O)cc2)cc1	NR3A LBD binder 22
Cc1ccc2nc(SC(C(=O)Nc3ccc(F)cc3)c3ccccc3)[nH]c2c1 (stereo unspecified)	NR3A LBD binder 16.4, dFosB act inconclusive
Cc1cc(C)cc(N(CC(=O)Nc2ccc(-c3nc4ccc(C)cc4s3)cc2)S(C)(=O)=O)c1	NR3A LBD binder 25.9
C/C(=N\NC(=O)Cc1c[nH]c2ccccc12)c1ccc2ccccc2c1	NR3A LBD binder 15.1
COc1ccc(/C=N\NS(=O)(=O)c2ccc(C)cc2)cc1COc1ccccc1[N+](=O)[O-]	NR3A LBD binder 12
COc1ccccc1-n1c(SCC(=O)NC2CCS(=O)(=O)C2)nc2cc([N+](=O)[O-])ccc21 (stereo unspecified)	none
Cc1cc2c(cc1C)CSC(c1c(O)ccc3ccccc13)SC2	NR3A LBD binder 27
COc1cc(C)ccc1OCC(=O)OCC(=O)NCC1CCCCC1	none (no result: EBNA-1 inhibitor, ZTA DNA inh, TPT1 inh)
Cn1c(SCC(=O)N/N=C/C=C/c2ccco2)nc2ccccc21	none
Cc1cccc(N=C2NC(=O)/C(=C/c3cccs3)S2)c1	none
CCN(CC(=O)Nc1ccc(Cl)c(C(F)(F)F)c1)CC(=O)NC1CCS(=O)(=O)C1 (stereo unspecified)	none
COCCNCCCCOc1ccccc1-c1ccccc1	none
COc1ccccc1N1CC(C)(C)C(=O)N(C(=O)c2ccc(C)cc2)C1=S	none
O=C(COC(=O)c1ccc(O)cc1O)Nc1ccc2ccccc2c1	NR3A LBD binder 13.7 (no result: EBNA-1 inhibitor, TPT1 inh)
O=C(Nc1ccccc1C(=O)NC(Cc1ccccc1)C(=O)NC1CCCCCC1)c1ccccc1 (stereo unspecified)	none
Cc1nc2ccc(NC(=O)c3ccc(Cl)s3)cc2s1	NR3A LBD binder 27
COc1ccc(C(C)(C)C)cc1NC(=O)COC(=O)c1ccc([N+](=O)[O-])o1	none
COc1cc(C(=S)N2CCOCC2)ccc1OC(=O)c1cc(OC)c(OC)c(OC)c1	none
COC(=O)CSc1nnc(-c2c[nH]c3ccccc23)o1	none
Cc1cc(CN2CCN(CC(=O)Nc3cc(C(F)(F)F)ccc3-n3cncn3)CC2)no1	none (no result: EBNA-1 inhibitor, TPT1 inh)
COc1ccc(NC(=O)c2cc(-c3ccc(C)cc3O)n[nH]2)c(OC)c1	NR3A LBD binder 37.5
Cc1ccc(F)cc1NC(=O)/C=C/c1ccc(S(=O)(=O)N2CCOCC2)cc1	NR3A LBD binder 15 (no result: EBNA-1 inhibitor, ZTA DNA inh, TPT1 inh)
COc1ccccc1NC(=O)Nc1nc(CC(=O)Nc2cccc(F)c2)cs1	NR3A LBD binder 28
FC(F)(F)c1ccccc1/C=N/N1CCN(Cc2ccccc2)CC1	NR3A LBD binder 18
O=C(CCCc1c[nH]c2ccccc12)NCCc1c[nH]c2ccccc12	NR3A LBD binder 15.5
Cc1cc(/C=N/n2c(COc3ccccc3)nc3ccccc3c2=O)c(O)c([N+](=O)[O-])c1	NR3A LBD binder 16
NC(=O)[C@H]1CC2(CC(c3cccc(NC(=O)COc4ccc(Cl)cc4)c3)=NO2)CN1C(=O)C(c1ccccc1)c1ccccc1 (stereo partly specified)	NR3A LBD binder 11
O=C(CN(C(=O)CCC(=O)Nc1nccs1)c1ccc(F)cc1)NCCc1ccccc1	none
O=C(CNC(=O)c1ccccc1C(F)(F)F)N/N=C/c1cccs1	none
CCCCN(CC)CCCNC(=O)c1cc2c(-c3ccc(OC)c(OC)c3)nn(C)c2s1	dFosB act 37.4
O=C(CSc1nc2ccc(Cl)cc2[nH]1)Nc1ccc2c(c1)CCC2	NR3A LBD binder 20.7
COc1cc(/C=C2\C(=O)ON=C2c2ccc(Cl)cc2)ccc1O	none (no result: Rpn11 block, dFosB act)
COc1ccc(CCNC(=S)NCCc2ccc(OC)c(OC)c2)cc1OC	NR3A LBD binder 27
O=C(/C=C/c1ccccc1)Nc1ccc2c(c1)C(=O)NC2=O	NR3A LBD binder 14
CC(O)C(NS(=O)(=O)c1ccc(Cl)cc1)C(=O)OCC(=O)c1c[nH]c2ccccc12 (stereo unspecified)	none
N#CCC(=O)Nc1ccc(C(=O)NCCC(c2ccccc2)c2ccccc2)cc1	none
CN(C)c1ccc(C=c2c3ccccc3n3c2c2c([n+]3C)CCCC2)cc1	dFosB act 85.8 (no result: EBNA-1 inhibitor, ZTA DNA inh, TPT1 inh)
COC(=O)c1ccc(Nc2nc3ccc(C)cc3n3cnnc23)cc1	none
CCCCNCCOCCOc1ccccc1-c1ccccc1	EBNA-1 inhibitor 34
COc1cc([N+](=O)[O-])ccc1NC(=O)Nc1ccc2c(c1)OCCO2	none
Cc1cccc(Nc2nc(Cl)ncc2F)c1C	none
NS(=O)(=O)c1ccc(N/N=C/c2ccc(O)cc2O)c([N+](=O)[O-])c1	NR3A LBD binder 29.8
COC(=O)C(C(=O)OC)C(CC(=O)c1ccc(Br)cc1)c1ccccc1 (stereo unspecified)	none (no result: EBNA-1 inhibitor, ZTA DNA inh, TPT1 inh)
COc1ccc(CC(N)c2csc(NC(=O)c3cc(C(C)(C)C)oc3C)n2)cc1 (stereo unspecified)	none (no result: EBNA-1 inhibitor, ZTA DNA inh, NR3A LBD binder, TPT1 inh, dFosB act)
O=C(Nc1ccc2c(c1)C(=O)NC2=O)c1ccccc1	none
COc1ccc(NC(=O)CC(=O)Nc2ccc(OC)cc2)cc1	none
COc1ccc(Cc2c(-c3ccc(F)cc3)nc3ccc(Cl)cn23)c(C)c1	none (no result: EBNA-1 inhibitor, ZTA DNA inh, NR3A LBD binder, TPT1 inh, dFosB act)
O=C(CSc1nnc(-c2c[nH]c3ccccc23)o1)c1ccc(-c2ccccc2)cc1	NR3A LBD binder 24.2
O=C(Nc1ccc(F)c(Cl)c1)c1nsc(Cl)c1Cl	NR3A LBD binder 15
Cc1ccccc1N=C1SCCN1C(=O)CN1C(=O)NC2(CCCC2)C1=O	none
CCC(=O)Nc1cccc(C2=NOC3(C2)C[C@@H](C(N)=O)N(C(=O)C(c2ccccc2)c2ccccc2)C3)c1 (stereo partly specified)	none
Cc1cccc(C)c1NC(=O)CN(C)C(=O)Cc1cccc(C(F)(F)F)c1	NR3A LBD binder 12
O=C(Nc1ccc(Cl)c(Cl)c1)N1CCCCCC1	none
CCc1nnc(NC(=O)c2cc(-c3ccccn3)nc3ccc(Br)cc23)s1	none
O=C(Nc1ccc2ccccc2c1)c1cccnc1	none
Cc1ccc(S(=O)(=O)N2CCOC2CNC(=O)C(=O)NCc2ccc(Cl)cc2)cc1 (stereo unspecified)	NR3A LBD binder 13
Cc1nc2ccc(NC(=O)COc3ccccc3C)cc2s1	NR3A LBD binder 32
